Each structure is given as a SMILES string. Several values for one entry are separate records, joined by “and”; a condition that tells them apart may be missing. Equal values may be shown once. Among all 6,400 compounds or so, about 610 (9.5%) were called active. Cut-off read from the data, not from the text of the source: active = activity change below about -70%; inconclusive = no clear call, values can overlap the other calls; inactive = above that. What follows is part of a selection rich in actives, with near analogues and random picks from the rest. Some compounds were tested as several samples or in several runs, with calls that do not always agree.

The nature of this experiment: T. gondii ME49Luc in HeLa cells, luciferase assay, 72 h, no IFN-y (AID 1259421). As to conditions: stronger effect = lower value, concentration not given here.
On to `O=C(Nc1ccccc1-c1cn2c(CN3CCNCC3)csc2n1)c1cnc2ccccc2n1`, for which the activity change, negative = inhibition was -11.3% (inactive). Then `O=c1[nH]cnc2ccccc12`, with 0.966% (inactive) and 1.04% (inactive); and `COc1c(-c2coc3cc4c(cc3c2=O)CC(OC(C)=O)C(C)(C)O4)ccc2c1C=CC(C)(C)O2` (stereo unspecified), with -72.4% (active); and `COc1ccc2c(OCc3nnc4ccc(-c5ccccc5)nn34)ccnc2c1`, with 4.78% (inactive). With `COc1ccc(Cc2cnc(N)nc2N)cc1OC` the figure was 9.87% (inactive). With `C=CCNC(=O)c1cc([N+](=O)[O-])cc2c(=O)[nH]c(Nc3ccc(Cl)c(Cl)c3)nc12` the figure was 3.13% (inactive) and -6.94% (inactive); with `CC(C)CCOC(=O)c1ccc(N(C)C)cc1`, 67.6% (inactive); with `O=C(O)c1ccc2c(c1)nc(Nc1cccc(Cl)c1)c1ccncc12`, -81.6% (active).

As to `O=C(CCCN1CCC(O)(c2cccc(C(F)(F)F)c2)CC1)c1ccc(F)cc1`, the activity change, negative = inhibition is 30.3% (inactive). With `Nc1nc(NCC2CCC(CNS(=O)(=O)c3cccc4ccccc34)CC2)nc2ccccc12` (stereo unspecified) the figure was -76.7% (active) and -41.2% (inactive). On to `O=C(Nc1cccnn1)N1CCC(=Cc2cccc(Oc3ccc(C(F)(F)F)cn3)c2)CC1`, for which the activity change, negative = inhibition is -18.9% (inactive).

On to `COC(=O)C1=C(C)NC(C)=C(C(=O)NCCCN2CCC(c3ccccc3)(c3ccccc3)CC2)C1c1ccc([N+](=O)[O-])cc1` (stereo unspecified), for which the activity change, negative = inhibition was -48.9% (inactive). Regarding `O=C(O)COCCN1CCN(C(c2ccccc2)c2ccc(Cl)cc2)CC1` (stereo unspecified), the activity change, negative = inhibition is 2.12% (inactive) and -3.65% (inactive). Then `C=C[C@H]1CN2CC[C@H]1C[C@@H]2[C@H](O)c1ccnc2ccc(OC)cc12`, with -4.38% (inactive); and `CC(C)n1cnc2c(NCc3ccccc3O)nc(NCCCO)nc21`, with 1.44% (inactive); and `CC(=O)NC[C@H]1CN(c2ccc(-c3ccc(CNCc4cn[nH]n4)cc3)c(F)c2)C(=O)O1`, with -34.7% (inactive). Then `CCNC(=O)c1noc(-c2cc(C(C)C)c(O)cc2O)c1-c1ccc(CN2CCOCC2)cc1`, with -87.9% (active); and `Nc1ncnc2c1ncn2[C@@H]1O[C@H](CO)[C@@H](O)[C@H]1O`, with 6.4% (inactive). Then `C[C@H](N)C(=O)N[C@@H](C)P(=O)(O)O`, with 9.38% (inactive); and `COc1ccc(F)c(F)c1C(=O)c1cnc(NC2CCN(S(C)(=O)=O)CC2)nc1N`, with -87.7% (active). In the case of `C[C@@H]1C(=O)O[C@H]2[C@H](O)C34[C@H]5C[C@@H](C(C)(C)C)[C@]36[C@@H](OC(=O)[C@@H]6O)O[C@]4(C(=O)O5)[C@@]12O` (stereo partly specified), the activity change, negative = inhibition was 5.38% (inactive).

The values are drawn from PubChem BioAssay AID1259421 (Broad Institute, 2018).
